Screening results from PubChem BioAssay.
tim10-1 inh = growth inhibitors of tim10-1 mutant yeast, primary screen, luminescence, uHTS. AID 463190, 2010. inhibition, % at 20 µM. 330,000 compounds, 2.2% hits. S. cerevisiae tim10-1 ts strain growth, BacTiter-Glo, 24 h;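 active means inhibition of at least 40%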;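 further: mutant grown at 25 °C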
NALP1 inh = NALP1 inflammasome inhibitors in reconstituted yeast, colorimetric, S. cerevisiae, triplicate retest | S. cerevisiae NALP1/ASC/caspase-1 growth, X-gal OD620, 72 h | inhibition, % at 10 µM | 280,000 compounds, 0.61% hits; in the data active means inhibition mostly above about 24%, no sharp cut-off; inactive means mostly below about 32%
TIM10 inh = growth inhibitors of isogenic TIM10 control yeast, primary screen, counter-screen for tim10-1 yeast inhibitor project, luminescence, uHTS; S. cerevisiae TIM10 strain growth, BacTiter-Glo luminescence, 24 h; inhibition, % at 10 µM; 330,000 compounds, 1.4% hits;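 active means inhibition of 40% or more at the single tested concentration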;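 further: wild-type TIM10 isogenic control strain grown at permissive 25 °C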
tim23-1 inh = growth inhibitors of tim23-1 mutant yeast, primary screen, luminescence, uHTS. S. cerevisiae tim23-1 growth, BacTiter-Glo luminescence, 24 h. inhibition, % at 20 µM. 330,000 compounds, 1.3% hits;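 active means growth inhibition of the mutant yeast at or above 50%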;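 further: temperature-sensitive mutant grown at 25 °C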
NALP3 yeast inh = NALP3 inflammasome inhibitors in reconstituted yeast, primary screen, luminescence, uHTS | Yeast reconstituted NLRP3/ASC/caspase-1, beta-gal luminescence, 24 h | inhibition, % at 10 µM | 330,000 compounds, 0.39% hits | AID 2825, 2010;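 active means inhibition of 50% or more; inactive means inhibition below 50%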
tim23-1 confirm = tim23-1 mutant yeast growth inhibitors, confirmation, luminescence, single concentration; inhibition, % at 20 µM; shares compounds with tim23-1 inh; AID 463218, 2010; S. cerevisiae tim23-1 growth, BacTiter-Glo luminescence, 24 h; 4,400 compounds, 83% hits;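 active means inhibition above about 39% in either of two replicate wells at 20 µM, limit read from the data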;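 further: temperature-sensitive tim23-1 mutant grown at 25 °C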
A number is an active result; n = inactive; x = no result shown. The list is not random: actives were taken first. Their share in the collection is about 4%.

SMILES	tim10-1 inh	NALP1 inh	TIM10 inh	tim23-1 inh	NALP3 yeast inh	tim23-1 confirm
CCCCCCn1c(=O)c(-c2ccccc2)c(O)c2ccccc21	n	n	n	50	n	44
O=C(COC(=O)c1ccc(CNS(=O)(=O)c2ccc(F)c(Cl)c2)cc1)NCC1CCCCC1	n	x	n	n	n	x
Cc1ccccc1NC(=O)c1cccc(N2C(=O)C3C4CC(C(Br)C4Br)C3C2=O)c1 (centres undefined)	n	n	n	n	n	x
CCCCCCCCCC(=O)N[C@H](CN1CCOCC1)[C@H](O)c1ccccc1	n	x	n	n	n	x
COc1ccc(C)cc1NC(=S)NC(C)c1ccc(OC)c(OC)c1 (centres undefined)	n	n	n	n	n	x
O=C(NCCO)c1ccc2c3n(nc2c1)-c1ccccc1CO3	n	n	n	n	n	x
O=C1/C(=C/c2ccc(Br)cc2)Oc2cc(O)ccc21	n	n	n	56	n	51
O=C(Nc1cccc(C(F)(F)F)c1)N1CCN(C(=O)Nc2cccc(C(F)(F)F)c2)CC1	n	n	n	n	n	x
Cc1cc(C)nc(NS(=O)(=O)c2ccc(NC(=O)CSc3ncn[nH]3)cc2)n1	n	n	n	n	n	x
O=C(CSCc1nc2ccccc2[nH]1)Nc1ccc2ccccc2c1	n	n	n	n	n	x
O=C1C(Nc2ccccc2)=C/C(=N/S(=O)(=O)c2cccs2)c2ccccc21	x	n	x	x	x	x
COc1ccc(S(=O)(=O)Nc2nnc(Cc3ccc(OC)c(OC)c3)s2)cc1	n	n	n	n	n	x
Cc1ccc(N(C(=O)c2csnn2)C(C(=O)NCc2ccccc2)c2cccnc2)cc1 (centres undefined)	n	n	n	n	n	x
CCCC(=O)NC(c1ccc(C(C)C)cc1)c1ccc2cccnc2c1O (centres undefined)	n	n	n	56.8	n	62.8
Cc1ccc(OCCN2C(=O)C(=O)c3cc(C)ccc32)cc1	n	n	n	56.6	n	53.4
CCN(CC)c1nc(N)nc(N(c2ccccc2)c2ccccc2)n1	n	n	n	56.8	n	50.0
COc1ccc(C(=O)NCC(=O)N/N=C(C)\C=C\c2ccccc2)cc1OC	n	n	n	n	n	x
COc1cc(OC)cc(-n2nnnc2SCC(=O)N2CCCc3ccccc32)c1	n	n	n	n	n	x
Cc1ccc2c(c1)C(c1ccccc1)CC(=O)O2 (centres undefined)	n	n	n	n	n	x
Oc1ccccc1/C=N/NC(=S)NC1CC2CC1C1C=CCC21 (centres undefined)	n	n	n	74	n	49
CCc1cc(C(=O)Cc2ccc(F)cc2)c(O)cc1O	n	n	n	n	n	x
CCOC(=O)[C@H]1[C@H]2COc3cc(OC)ccc3[C@@H]2N2C(=O)[C@@H](CO)NC(=O)[C@@]12C	n	x	n	n	n	x
OC(CSc1ccc(F)cc1)CN1CCN(c2ccccc2)CC1 (centres undefined)	n	n	n	n	n	x
Cc1cc(Cl)ccc1OCC(=O)OCC(=O)c1c(N)n(C)c(=O)n(C)c1=O	n	x	n	n	n	x
CCOC(=O)c1c(CCl)nc2ccccc2c1-c1ccccc1	n	x	n	n	n	x
SMILES	tim10-1 inh	NALP1 inh	TIM10 inh	tim23-1 inh	NALP3 yeast inh	tim23-1 confirm
O=C(c1cc(-c2ccccc2Cl)nc2ccccc12)N1CCN(c2ccccn2)CC1	n	x	n	54.3	n	44.1
CCN(CC)c1ccc(/C=N/NC(=O)OC)c(O)c1	n	n	n	59.2	n	n
COc1ccc(C(c2nnnn2C2CCCC2)N2CCc3ccccc3C2)cc1OC (centres undefined)	x	n	x	x	x	x
CC(=O)N1CCN(c2ccc(NC(=O)c3ccc([N+](=O)[O-])o3)cc2Cl)CC1	n	n	n	51	n	76
O=[N+]([O-])c1cccc(NC(=S)N2CCc3ccccc3C2)c1	n	n	n	52.1	n	55.0
CN1CCN(c2nc(-c3cccnc3)nc3ccccc23)CC1	n	n	n	n	n	x
Oc1ccccc1/C=N/NC(=S)NC1CC2C=CC1C2 (centres undefined)	n	n	n	69	n	46
CC(C)(C)NC(=O)COC(=O)c1ccc(Cl)nc1	n	n	n	n	n	x
O=C(Cn1nc(-c2cccc(Cl)c2)ccc1=O)Nc1ccc(C(=O)NC2CC2)cc1	n	n	n	n	n	x
CCN(CC)c1ccc(C(=O)N/N=C/c2ccccc2OC(F)F)cc1	n	n	n	55.9	n	66.1
CC1CCN(C(c2ccc(N(C)C)cc2)c2nnnn2Cc2ccc(F)cc2)CC1 (centres undefined)	n	n	n	n	n	x
CCc1ccc(NCc2cc3c(C)nn(-c4ccccc4)c3[nH]c2=O)cc1	n	n	n	n	n	x
CC1CC1C(=O)N(C)CC(=O)Nc1ccccc1Br (centres undefined)	n	x	n	n	n	x
CCOc1ccccc1N1CCN(C(=S)NC(=O)C23CC4CC(CC(C4)C2)C3)CC1	n	n	n	51	n	n
O=C(OCC(=O)N1CCc2ccccc21)c1ccc([N+](=O)[O-])o1	n	x	n	70	n	73
COc1ccc(S(=O)(=O)N2CCc3ccccc3C2)cc1	n	n	n	53.3	n	45.5
CCOC(=O)Nc1sc2nc(C)cc(C)c2c1-n1cccc1	n	n	n	50.7	n	n
COc1ccc([C@H]2CC(=O)C=C(c3cccc(Cl)c3)C2)cc1	n	x	n	51.3	n	46.0
CC(=O)c1c(O)c(C)c(-c2ccccc2)n(-c2ccccc2)c1=O	n	n	n	56	n	43
O=C1CN(C(=O)/C=C/c2ccc(Cl)cc2)c2ccccc2N1	n	n	n	n	n	x
CCc1ccc2oc(-c3ccc(OC)cc3)cc(=Nc3cccc(C(=O)O)c3)c2c1	n	n	n	n	n	x
O=C(C1=C(O)C(=O)N(c2ncccn2)C1c1ccc(Cl)c(Cl)c1)c1ccco1 (centres undefined)	n	n	n	58	n	41
COc1cc(CNc2ccc(O)cc2)cc(Br)c1OCc1ccccc1	n	n	n	50	n	55
CCCn1nc(NC(=O)C2CCCO2)c2cc3cccc(C)c3nc21 (centres undefined)	n	x	n	52	n	43
Cc1nn(-c2ccccc2)nc1C(=O)c1c(C)[nH]n(-c2ccccc2)c1=O	n	x	n	n	n	x
SMILES	tim10-1 inh	NALP1 inh	TIM10 inh	tim23-1 inh	NALP3 yeast inh	tim23-1 confirm
CS(=O)(=O)c1ccc(Cl)c(NC(=O)CSc2nc3ccccc3c(=O)n2Cc2ccco2)c1	n	x	n	n	n	x
O=C(Nc1ccc(-c2noc(CCc3ccccc3)n2)cc1)c1ccco1	n	x	n	55	n	61
C#CCSc1nncn1C(=O)/C=C/c1ccccc1	n	n	n	52	n	77
Cc1cccc(N2C(=O)c3ccc(Br)cc3C2=O)n1	n	n	n	56	n	45
O=C(OCc1nc2ccccc2s1)c1ccc([N+](=O)[O-])o1	n	n	n	55	n	59
N#C/C(=C\c1c[nH]c2ccccc12)C(=O)NC1CCCC1	n	n	n	58.8	n	44.2
CN1CCN(NC(=O)c2cccc(C(F)(F)F)c2)CC1	n	x	n	n	n	x
COc1ccc(C2CC(c3ccccc3)=NN2c2ccc(N)cc2)cc1 (centres undefined)	n	n	n	51.3	n	41.2
CN1C(=O)/C(=C2\SC(N3CCCCCC3)=NC2=O)c2ccccc21	n	n	n	54.7	n	44.0
